Gli-Sufu antag = Gli-Sufu pathway antagonists, primary screen, luciferase luminescence, Sufu-KO-LIGHT cells, uHTS; 0.74% of 340,000 active; Sufu-KO-LIGHT fibroblasts, Gli luciferase reporter luminescence; inhibition, % at 5 µM; AID 588413, 2011;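 active = inhibition above about 55%, limit read from the data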;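 also: 0% = DMSO-treated cells and 100% = wells with medium but no cells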
SMARCA2 activ = SMARCA2 (BRM) function activators, primary screen, cell-based, luminescence, high throughput. MG213 cells, MMTV-luciferase reporter, dexamethasone, overnight. activation, % at 9.1 µM. 1% of 370,000 active. AID 652017, 2013; in the data active = activation above about 7.8%;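 also: 0% = vehicle wells and 100% = reference activator wells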
697 NFkB inh = inhibitors of PMA/ionomycin-induced NF-kB reporter, 697 cells, primary screen, B-cell NF-kB inhibitor project, cell-based, luminescence, uHTS | 0.33% of 330,000 active | AID 435022, 2010 | inhibition, % at 4 µM | 697 B-cell NF-kB luciferase reporter, 16 h; in the data active = inhibition above about 35%
esBAF inh = Bmi1 luciferase reporter increase in mESCs, primary screen, esBAF inhibitor project, mouse ES cells, Bmi1 luciferase knock-in, single point. 24 h; 100% = twice the neutral-well signal. reporter increase, % at 12.5 µM. 2% of 350,000 active. AID 602393, 2012; in the data active = activation above about 40%;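 also: 0% = median of the plate's neutral control wells and 100% = double that signal; a rise in the Bmi1 reporter signal indicates esBAF inhibition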
Jurkat NFkB inh = inhibitors of induced NF-kB luciferase reporter, primary screen, TCR NF-kB activation inhibitor project, cell-based, luminescence, uHTS; inhibition, % at 4 µM; AID 435003, 2010; Jurkat, PMA/ionomycin-induced NF-kB luciferase reporter; 0.53% of 330,000 active; in the data active = inhibition above about 50%
697 NFkB conf = PMA/ionomycin-induced NF-kB reporter inhibitors, 697 retest, confirmation, B-cell NF-kB inhibitor project, cell-based, luminescence, single concentration; 697 B-cell NF-kB luciferase, 16 h; 35% of 2,000 active; shares compounds with 697 NFkB inh; inhibition, % at 4 µM; AID 449746, 2010; in the data active = inhibition mostly above about 28%, no sharp cut-off; inactive = mostly below about 22%
Numbers without * were called inactive; i = inactive; x = no result given. Compounds with a hit are over-represented: about 3.3% of the library has one in this group of screens.

SMILES | Gli-Sufu antag | SMARCA2 activ | 697 NFkB inh | esBAF inh | Jurkat NFkB inh | 697 NFkB conf
C[C@H]1CCCCO[C@H](CN(C)S(=O)(=O)c2cn(C)cn2)[C@@H](C)CN([C@@H](C)CO)C(=O)c2cc(NC(=O)CCCN(C)C)ccc2O1 | x | x | x | 0.7 | x | x
CC1=NN(C(N)=S)C(=O)C1N=Nc1ccc(Br)cc1 (stereo not given) | -48.7 | 3.6 | -314.1 | 18.5 | -92.9 | -7.4
Cc1ccc(S(=O)(=O)N(C)C[C@H]2Oc3ccc(NS(=O)(=O)c4ccc(Cl)cc4)cc3C(=O)N([C@@H](C)CO)C[C@H]2C)cc1 | x | x | x | 1.7 | x | x
COC(=O)c1ccc2nc(-c3ccc(Cl)cc3)c(Cc3ccsc3)n2c1 | x | -1.2 | x | x | x | x
Cc1ccccc1N1CC(=O)Nc2c(oc3nc(-c4ccccc4)cc(C)c23)C1=O | 7.3 | -1.6 | 38.4* | -11.9 | -0.5 | -3.0
CCOC(=O)c1nn(-c2ccc3c(c2)CCN3C(C)=O)cc1O | -64.5 | 7.0 | 36.3* | -64.9 | -31.9 | 22.5
O=C(C[C@H]1CC[C@H]2[C@@H](COC[C@@H](O)CN2C(=O)Nc2cc(Cl)cc(Cl)c2)O1)N1CCCCC1 | x | x | x | -2.0 | x | x
O=C(CCCN1C(=O)/C(=C/c2ccccc2Cl)SC1=S)Nc1ccccn1 | 8.7 | -14.3 | 45.8* | x | 11.6 | 67.8*
CCn1c(=O)cc(OCC(=O)N(C)C2CCCCC2)c2ccccc21 | 6.9 | 2.6 | 39.0* | 0.1 | -2.1 | 43.9*
COc1ccccc1-c1ccc2c(c1)[C@@H]1[C@@H](CCN1S(=O)(=O)c1cccc(F)c1)[C@H](CO)N2 | x | x | x | 6.7 | x | x
Cc1cc(C)nc(NC(=S)NC(=O)c2ccccc2F)n1 | 0.1 | 1.2 | 11.9 | x | 13.2 | x
Nc1c(C(=O)CSc2nc3ccccc3o2)c(=O)[nH]c(=O)n1C1CC1 | -14.8 | 0.1 | -323.4 | 26.9 | -39.6 | -334.0
COc1ccc2[nH]c(C(=O)NCc3ccccc3)c(C)c2c1 | 13.8 | 0.0 | -28.7 | 33.4 | -24.9 | x
C[C@H](CO)N1C[C@H](C)[C@@H](CN(C)S(=O)(=O)c2cn(C)cn2)Oc2ccc(NS(=O)(=O)c3cn(C)cn3)cc2CC1=O | x | x | x | 1.0 | x | x
Cn1ccnc1SCC(=O)Nc1ccccc1 | 4.9 | 2.7 | 3.2 | -0.4 | -4.8 | x
CCC(=O)Nc1cc2nn(-c3ccc(OC)cc3)nc2cc1C | -52.6 | 5.5 | -268.6 | -50.3 | -59.5 | -211.7
O=C(CC1CCCCC1)NCc1ccccn1 | 4.2 | 0.7 | -11.6 | -9.3 | -2.5 | x
COc1ccc(C(=O)N=c2nc3ccccn3s2)cc1 | -55.9 | 3.5 | -388.5 | x | -83.5 | -281.6
COC(=O)COc1cccc2c(=O)n(CC(=O)N3CCCCC3)ccc12 | 0.3 | -1.3 | 43.4* | x | -6.2 | 5.5
CC(=O)Nc1ccc(Nc2nc(-c3sc(NC(C)=O)nc3C)cs2)cc1 | -22.3 | -2.3 | 40.6* | 0.0 | 22.2 | 25.7*
Cc1noc(C)c1NC(=O)Nc1ccc2c(c1)C(=O)N([C@H](C)CO)C[C@H](C)[C@H](CN(C)C(=O)Nc1c(C)noc1C)OCCCC[C@H](C)O2 | x | x | x | 1.5 | x | x
CN(C)c1nc2c(N)ncnc2n1C1OC(CO)C(O)C1O (stereo not given) | -6.2 | 1.8 | x | 0.1 | x | x
C[C@@H]1CCCCO[C@H](CN(C)S(=O)(=O)c2ccc(Cl)cc2)[C@H](C)CN([C@@H](C)CO)C(=O)c2cc(NC(=O)CCC(F)(F)F)ccc2O1 | x | x | x | 3.9 | x | x
CNC(=O)C[C@@H]1CC[C@H]2[C@H](COc3ccc(NC(=O)Nc4cccc(Cl)c4)cc3C(=O)N2C)O1 | x | x | x | 1.7 | x | x
C[C@@H]1CCCCO[C@@H](CN(C)Cc2ccc3c(c2)OCO3)[C@H](C)CN([C@H](C)CO)C(=O)c2cc(NC(=O)Nc3ccc(F)cc3)ccc2O1 | x | x | x | -5.2 | x | x
SMILES | Gli-Sufu antag | SMARCA2 activ | 697 NFkB inh | esBAF inh | Jurkat NFkB inh | 697 NFkB conf
COc1ccccc1-c1cccc(-c2nc(C(=O)N3CCOCC3)cc3c2[C@H](CCO)N([S@@](=O)C(C)(C)C)C3)c1 | x | x | x | 0.2 | x | x
C[C@@H]1CN([C@@H](C)CO)C(=O)Cc2cc(NC(=O)Nc3ccc(C(F)(F)F)cc3)ccc2O[C@@H]1CN(C)S(=O)(=O)c1cn(C)cn1 | x | x | x | -0.2 | x | x
Cc1sc2ncnc(N3CCC(C(=O)Nc4nc(-c5ccc(F)cc5)cs4)CC3)c2c1C | 5.8 | -3.4 | -282.1 | 6.5 | 8.3 | -45.5
O=C(O)CCCCCn1c(SCc2cc(=O)n3ccccc3n2)nc2ccsc2c1=O | -6.0 | -4.6 | 35.6* | x | 7.2 | 23.2
COc1ccc(-c2cn3c(C)c(C(=O)N4CCCc5ccccc54)sc3n2)cc1 | 8.8 | -0.4 | -34.8 | 11.9 | -11.5 | x
C[C@@H]1CN([C@@H](C)CO)S(=O)(=O)c2ccc(/C=C/c3ccccc3)cc2O[C@@H]1CN(C)C(=O)C1CC1 | x | x | x | -4.0 | x | x
O=C(NCc1ccc2c(c1)OCO2)c1ccc(Cl)c(S(=O)(=O)NCc2ccccc2)c1 | -1.8 | 0.3 | 2.4 | x | -1.6 | x
CC(C)CSc1nnc2c(n1)[nH]c1ccccc12 | -86.1 | 2.4 | -310.9 | x | -128.1 | -197.3
CCOC(=O)c1cnc(SCc2ccccc2)nc1N | -74.2 | 7.6 | -260.7 | 78.8* | -77.3 | -156.9
Cc1ccc(-n2c(-c3ccccc3)c[n+]3c2CCc2ccccc2-3)c(C)c1 | 86.7* | -5.9 | 48.6* | x | 33.4 | 27.8*
CN(C)S(=O)(=O)c1ccc(NC(=O)N2CCN(c3ccccc3)CC2)cc1 | 23.4 | 0.5 | 46.1* | 7.3 | -8.6 | 28.7*
CC(=O)Nc1ccc(NC(=O)CCc2nc3sc4c(c3c(=O)[nH]2)CCCC4)cc1 | -5.3 | 0.5 | 18.5 | 0.9 | 10.2 | x
CO[C@@H]1CN(C)C(=O)c2ccc(NC(=O)c3ccc(F)cc3)cc2OC[C@H](C)N(C(=O)CC2CC2)C[C@H]1C | x | x | x | 15.6 | x | x
COCCCn1c(=O)/c(=C\c2cccc(OC)c2OC)s/c1=C(/C#N)C(=O)Nc1ccc(C(=O)O)cc1 | -0.8 | -2.9 | 43.3* | -3.7 | -3.0 | 36.7*
Cc1ccc(/C=C2\SC(=S)N(CCC(=O)Nc3cccnc3)C2=O)cc1 | -4.0 | -2.9 | 52.3* | x | -0.3 | 27.1
CC1CCN(c2cc(N3CCN(C(=O)c4ccc(F)c(F)c4)CC3)c([N+](=O)[O-])cc2F)CC1 | 8.8 | -4.3 | 38.3* | x | 21.4 | 18.2
CC(C)NC(=O)Nc1ccc2c(c1)C(=O)N([C@@H](C)CO)C[C@@H](C)[C@@H](CN(C)S(=O)(=O)c1cn(C)cn1)O2 | x | x | x | -3.2 | x | x
CC(NC(=O)C1CCC(CNc2c(N3CCCCC3)c(=O)c2=O)CC1)c1ccccc1 (stereo not given) | -6.1 | -1.9 | 35.9* | x | 12.1 | -10.7
COC(=O)C[C@H]1C[C@@H]2c3cc(NC(=O)Nc4ccccc4F)ccc3O[C@@H]2[C@H](CO)O1 | x | x | x | 2.9 | x | x
O=C(C[C@H]1CC[C@H](NC(=O)NC2CCCCC2)[C@H](CO)O1)NCc1ccccc1 | x | x | x | -0.8 | x | x
CS(=O)(=O)N1CCC(C(=O)Nc2ccc(C(F)(F)F)cc2)CC1 | -3.8 | 2.8 | 6.7 | x | -11.4 | x
NC(N)=NC(N)=Nc1ccc2ccccc2c1 | 4.8 | -1.4 | -6.3 | 10.7 | 11.2 | x
